CtBP-E1A inh = blocks the CtBP interaction with E1A | activity change, % (test concentration not listed) | actives 0.49% (n = 340,000) | AlphaScreen GST-E1A/His-CtBP binding, 1536-well; hits give low values | AID 651724; in the data active = activity change below about -65%; inconclusive = mostly about -30% to -63%; also: % is scaled to controls: 0 for no effect and ±100 for the full control effect
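AlphaScreen with 125 nM GST-E1A and 125 nM His-CtBP (5X stocks) in Tris pH 8.0, 300 mM NaCl, BSA, Tween 20, TCEP. Compounds preincubated 2 h at 37 deg C, then glutathione donor/nickel acceptor beads added for 1 h at 37 deg C in dark.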
CBFb RUNX1 block = inhibitors of human CBF-beta and RUNX1 interaction. Q01196+Q13951. AlphaScreen CBFb-His/RUNX1-biotin binding, biochemical. Potency, µM (doses to about 59.8 µM), for the others: at the highest dose activity, negative = inhibition, hits mostly inhibitors. 230,000 tested, under 10 active; also: % of control where 0% means no effect
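Interaction loss through any mechanism counts as activity. Pre-formed complex of His-CBF-beta and biotin-RUNX1 (30 nM apiece) is incubated with compound 15 min, then with 50 ng nickel and 50 ng streptavidin beads for 90 min before AlphaScreen detection.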
RORgamma inh = blocks mouse ROR gamma transcriptional activity; Potency, µM (titrated, usually from 53.6 µM), inactives show top-dose activity change, negative = inhibition, hits mostly inhibitors; Drosophila S2 Gal4-RORgamma UAS-luciferase reporter, 20 h; actives 5.4% (n = 310,000); also: potency is read from the fitted curve at half-maximal effect; % is scaled to controls: 0 for no effect and ±100 for the full control effect; nearly all actives have a fitted effect of over 60% in size
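Stably transfected Drosophila Schneider cells are the test system, with ROR gamma fused to Gal4 and luciferase under UAS control; luminescence is read after 20 hr of 700 uM copper sulfate induction at ambient temperature.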
MBNL1-CUG inh = blocks human MBNL1 binding to CUG repeat RNA; Potency, µM (top dose mostly 57.5 µM), for the others: top-dose activity change, negative = inhibition, most hits filed as inhibitors; actives 0.036% (n = 280,000); AID 2675; TR-FRET MBNL1-His/biotin-(CUG)12 binding, 665/545 ratio; active = well fitted inhibition curve with a large enough effect in the signal ratio, with a control signal flat, not every such curve was filed as active; inconclusive = small, poorly fitted or top-dose-only effect, or effect the other way, or a change in a side signal; inactive = no such curve, though single readings can be large or run the other way; the % refers to the signal ratio; also: potency is read from the fitted curve at half-maximal effect; % is scaled to controls: 0 for no effect and ±100 for the full control effect
Target sequence (Q9NR56 whole entry, looked up): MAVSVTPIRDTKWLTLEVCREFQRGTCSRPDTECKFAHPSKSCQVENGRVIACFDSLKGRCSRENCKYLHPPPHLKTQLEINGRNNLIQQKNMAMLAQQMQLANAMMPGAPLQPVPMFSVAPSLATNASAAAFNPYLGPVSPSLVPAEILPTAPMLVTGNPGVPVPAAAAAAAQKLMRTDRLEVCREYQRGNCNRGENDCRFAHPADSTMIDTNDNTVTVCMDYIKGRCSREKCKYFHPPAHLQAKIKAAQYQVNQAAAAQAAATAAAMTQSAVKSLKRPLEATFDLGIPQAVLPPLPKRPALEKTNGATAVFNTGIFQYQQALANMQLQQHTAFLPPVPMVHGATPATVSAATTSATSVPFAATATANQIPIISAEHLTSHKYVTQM
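MBNL1-His + Biotin-(CUG)12, cpd titration 92 nM–58 uM; Tb anti-His Ab 0.055 ng/ul, SA-XL665 5 nM (final); 60 min RT; ratiometric 665/545 nm, Ex 340 nm; normalized to buffer and full-complex controls.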
Six1-Eya2 blk = blocks human Six1 binding to Eya2 | activity change, % (concentration not given with the values) | actives 0.56% (n = 360,000) | AlphaScreen GST-Six1/His-Eya2 binding, biochemical; hits give low values | Q15475+O00167; in the data active = activity change below about -65%; inconclusive = mostly about -30% to -63%; also: % is scaled to controls: 0 for no effect and ±100 for the full control effect
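GST-Six1 + His-Eya2 (5X stock: 250/500 nM); Tris pH 8.0, 300 mM NaCl, 0.05% BSA, 0.02% Tween 20; GSH donor/Ni acceptor beads; 1 h 37 °C dark; AlphaScreen readout.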
Gal4-VP16 FLuc = counter-screen for ROR gamma inhibitors: Gal4-VP16 reporter | Drosophila S2 Gal4-VP16 UAS-luciferase, luminescence, 20 h | Potency, µM (series often up to 53.6 µM), for inactives: at the top dose activity, negative = inhibition, hits mostly inhibitors | actives 3.5% (n = 310,000) | AID 2546;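 also: Gal4-VP16 expression switched on by copper sulfate through the metallothionein promoter; potency is read from the fitted curve at half-maximal effect; % is scaled to controls: 0 for no effect and ±100 for the full control effect; nearly all actives have a fitted effect of over 50% in size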
Starred values were filed as active, the others as inactive; ? = inconclusive; / = not tested or not shown; [ ] = remark or other dose. Only some compounds are listed: those with a hit (about 5.5% of all), similar ones and a draw of the others. Unless noted, calls follow the shape of the dose curve; as a rule, active = well fitted curve in the direction sought with a large enough effect; inconclusive = small, poorly fitted or top-dose-only effect, or another doubt; inactive = no such curve, though single readings can be large; an effect the other way counts as inactive or inconclusive.

SMILES	CtBP-E1A inh	CBFb RUNX1 block	RORgamma inh	MBNL1-CUG inh	Six1-Eya2 blk	Gal4-VP16 FLuc
COc1ccc(CCN(C)C(=S)NC(=O)c2ccc(F)cc2Cl)cc1OC	0.9	-3.6%	1.58µM*	0.9%	-3.2	3.98µM*
Fc1cccc(NC(=S)Nc2cccc3ccccc23)c1	-8.6	/	28.8%	?	-9.2	-2.9%
Clc1ccc(CSc2nnc(Cn3cnc4ccccc43)o2)cc1	24.3	4.4%	5.9%	5.3%	17.4	15.8µM*
O=C(COc1ccc(Cl)cc1Cl)NNC(=S)Nc1ccc(F)cc1	-13.7	-5.1%	3.55µM*	-3.2%	-7.3	?
Cc1ccc(/C=N/NC(=O)C2COc3ccccc3O2)s1 (configuration not stated)	0.7	/	/	/	-12.3	/
Cc1cc(NC(=O)C2CCC2)n(-c2ccccn2)n1	-0.9	5.4%	12.6%	-5.3%	-3.4	-3.0%
CCc1cccc(NC(=S)Nc2ccc(CN3CCOCC3)cc2)c1	-0.3	10.6%	11.2µM*	5.5%	4.0	20µM*
Cc1cccc(C(=O)Nc2ccc(C(=O)/C=C/c3ccncc3)cc2)c1	1.1	/	?	52.2%	5.6	12.6µM*
CCOC(=O)c1nnc(-c2ccccc2)nc1Sc1ccccc1Cl	12.6	-1.0%	-12.1%	?	5.3	?
COc1cccc(-c2csc(N3CCN(C(=S)Nc4ccccc4)CC3)n2)c1	5.4	-0.8%	6.31µM*	6.0%	-3.5	?
CC(=O)Nc1ccc(-c2noc(-c3csc([C@@H]4C[C@H](O)[C@@H](CO)O4)n3)n2)cc1	1.0	/	/	/	1.7	/
O=C(C[C@@H]1C[C@@H]2c3cc(NS(=O)(=O)c4ccc(F)cc4)ccc3O[C@@H]2[C@H](CO)O1)N1CCc2ccccc2C1	2.8	/	/	/	-1.9	/
Cc1cnc(NC(=O)c2cc3c(s2)CCCC3)s1	-4.3	2.4%	2µM*	11.0%	-6.0	7.08µM*
Cc1ccccc1OCCC(=O)N1CCN(S(=O)(=O)c2ccc(Cl)cc2)CC1	3.8	/	/	/	0.5	/
COc1ccc(N2CCN(C(C)C(=O)N(C)Cc3ccccc3)CC2)cc1 (configuration not stated)	-16.3	/	38.5%	-1.4%	-3.2	1.8%
Clc1ccc(/C=C\c2nccc3c2[nH]c2ccccc23)cc1	0.0	?	1.58µM*	-2.6%	45.4	?
COC(=O)c1ccccc1NC(=S)NC(NC(=O)c1ccco1)C(Cl)(Cl)Cl (configuration not stated)	-0.3	-4.2%	7.94µM*	-8.1%	-1.2	-88.7%
CS(=O)(=O)N1CCC(C(=O)NNC(=O)Nc2ccc(F)c(Cl)c2)CC1	0.0	/	-24.3%	-1.9%	8.9	9.9%
O=C(CCC1CCCC1)NNC(=O)c1ccc(F)cc1	/	/	/	/	-0.4	/
CC(CCCC(C)(C)O)NC(=O)c1cc(COc2ccc3ncccc3c2)on1 (configuration not stated)	-3.3	3.1%	7.94µM*	13.2%	-2.1	5.62µM*
Oc1c(Br)cc(Br)cc1/C=N/n1c(-c2ccccc2)n[nH]c1=S	/	/	?	23.2%	0.4	?
COC(C[C@@H](O)[C@@H](C)[C@H](O)COCc1ccccc1)OC	-13.7	15.8%	16.5%	-2.4%	8.1	0.0%
COc1cc(/C=C/C(=O)NC(C)C2CC3CCC2C3)cc(OC)c1OC (configuration not stated)	-1.9	/	35.3%	10.9%	-3.5	7.5%
CCN(CC)c1ccc(/C=N/N=C(N)N)c(O)c1	?	-15.3%	6.9%	9.9%	-23.7	-9.3%
CC(C)CO/N=C1/C[C@@H](O)[C@@H](O)[C@@H]2[C@H]3C(=O)N(c4ccc(F)cc4F)C(=O)[C@@H]3CC[C@@H]12	/	9.2%[13.1 µM]	2.8%[10 µM]	/	/	-3.1%[10 µM]
SMILES	CtBP-E1A inh	CBFb RUNX1 block	RORgamma inh	MBNL1-CUG inh	Six1-Eya2 blk	Gal4-VP16 FLuc
O=C(O)CCC(=O)Nc1nnc(C(F)(F)F)s1	5.1	4.9%	-16.0%	-10.7%	7.0	-5.6%
CCc1ccc(/C=N\NC(=O)c2ccc(Br)o2)s1	-6.9	10.3%	1.58µM*	?	-16.5	5.01µM*
CCC(C(=O)Nc1ccc(C(=O)Nc2ccccc2C(=O)O)cc1)c1ccccc1 (configuration not stated)	-81.2*	/	20.0%	-7.5%	?	13.2%
Cc1oc2cc3oc(=O)c(CCC(=O)NCCCn4ccnc4)c(C)c3cc2c1C	?	/	-19.5%	3.7%	-8.6	-4.3%
c1ccc2c(c1)OCC(CNc1ncnc3sccc13)O2 (configuration not stated)	-5.9	5.4%	?	-3.7%	1.3	0.501µM*
CCN(CC)CCn1c(NCc2nc3ccccc3n2Cc2ccccc2)nc2ccccc21	-15.7	-6.9%	11.2µM*	-9.6%	-12.8	?
COc1ccccc1C(=O)NC(=S)Nc1ccc(N2CCOCC2)c(Cl)c1	-3.4	-2.7%	-31.5%	-4.6%	1.0	?
Cc1ccc(OCC(=O)OC(C)C(=O)NC2CCCCC2C)cc1C (configuration not stated)	-9.1	/	/	/	7.4	/
COc1ccc(C(=O)/C=C/c2ccccc2)c(O)c1	-6.5	-8.8%	-42.8%	-3.1%	1.0	-4.0%
CCCS(=O)(=O)NC(=O)C1(C)CCN(C(=O)c2ccc3c(c2)OCO3)C1 (configuration not stated)	7.6	/	/	/	7.4	/
CCOC(=O)Cc1csc(NC(=O)c2csc3c2CCCC3)n1	0.9	-10.0%	12.6µM*	4.1%	-1.4	-18.1%
Cc1oc(-c2ccoc2)nc1CN(CC1CCC(=O)N1)C(C)C (configuration not stated)	-4.9	-1.4%	-11.4%	1.7%	9.9	-5.5%
C=CCN(c1ccccc1)S(=O)(=O)c1ccc2c(c1)N(C(C)=O)CCO2	3.4	/	-5.8%	-0.4%	-1.5	-3.8%
CCC(NC(=O)NC1CCCCC1)c1ccccc1 (configuration not stated)	5.1	1.8%	?	5.4%	5.0	9.6%
N#CN(Cc1ccccc1)Cc1ccccc1	9.1	10.3%	14.0%	-12.0%	0.9	-17.5%
Cc1ccccc1NC(=O)COc1ccc(S(=O)(=O)N2CCCC2)cc1C	9.0	/	12.5%	-5.2%	-9.0	-1.5%
COc1ccc(-c2csc(Nc3ncccc3C)n2)cc1	-0.3	-5.9%	?	-10.7%	-8.3	6.4%
O=C(N/N=C/c1cc(Cl)ccc1O)c1ccccc1Br	-90.0*	?	0.708µM*	22.0%	-70.3*	1.26µM*
Cc1cccc(C)c1NC(=S)/N=C/N(C)C	0.0	0.2%	20µM*	-2.0%	0.1	5.0%[10 µM]
Fc1ccc2[nH]c3c(NCCN4CCOCC4)ncnc3c2c1	-3.2	3.7%	?	-12.8%	-1.8	12.6µM*

Compound activity (PubChem)
